According to PubChem BioAssay AID602439 (Southern Research Specialized Biocontainment Screening …, 2012):
Potency and affinity values are given separately. The source made the active and inactive calls. Where a call stands in place of a potency, no number is given. No rule for the calls is given here.

Test: viability of Vero 76 cells – cell-based, set 3, cytotoxicity control, dose response (AID 602439)
Settings: Vero 76 cell viability; series mostly up to 50 µM

SMILES | outcome
CCN1CCN(Cc2nc3ccc([N+](=O)[O-])cc3c(=O)n2-c2ccccc2F)CC1 | inactive
O=C(Cc1cccs1)Nc1nccs1 | inactive
O=C(Cc1ccccc1)Nc1nc2c(s1)CCCC2 | inactive
CN(C(=O)Cc1cccs1)c1nc2c(s1)CCCC2 | inactive
CN1CCN(Cc2nc3ccc([N+](=O)[O-])cc3c(=O)n2-c2ccccc2F)CC1 | inactive
CC(C)N1CCN(Cc2nc3ccc([N+](=O)[O-])cc3c(=O)n2-c2ccccc2F)CC1 | inactive
O=c1c2cc([N+](=O)[O-])ccc2nc(CN2CCOCC2)n1-c1ccccc1F | inactive
O=C(Cc1cccs1)Nc1nc2ccccc2s1 | inactive
